Results published in PubChem BioAssay (NCI).
Compounds without any hit were thinned out: in the full panel of roughly 83,000, 20% have a hit.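 Testing used 96-well plates and a 48-hour single-concentration exposure. Example: -40 means 40% of the starting cells died.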 Values without a mark were called inactive. Calls of active or inactive are those of the source. Rule for the calls: active = growth percent below 10; inactive = the rest.

How the values were obtained:
Assay in all cases: NCI-60 one-dose screen, 48 h (100 = growth as untreated, 0 = no growth, -100 = all killed)
[1] = tested on: DU-145 prostate; settings: 10 µM unless noted
[2] = tested on: K-562 leukemia; settings: 10 µM unless noted
[3] = tested on: MALME-3M melanoma; settings: 10 µM unless noted
[4] = tested on: MDA-MB-231 breast; settings: 10 µM unless noted
[5] = tested on: RXF 393 renal; settings: 10 µM unless noted
[6] = tested on: SF-268 CNS; settings: 10 µM unless noted
[7] = tested on: SF-295 CNS; settings: 10 µM unless noted
[8] = tested on: SF-539 CNS; settings: 10 µM unless noted
[9] = tested on: UACC-257 melanoma; settings: 10 µM
[10] = tested on: M14 melanoma; settings: 10 µM unless noted
[11] = tested on: HT29 colon; settings: 10 µM unless noted
[12] = tested on: SNB-75 CNS; settings: 10 µM unless noted
[13] = tested on: SNB-19 CNS; settings: 10 µM unless noted
[14] = tested on: U251 CNS; settings: 10 µM unless noted
[15] = tested on: PC-3 prostate; settings: 10 µM unless noted
[16] = tested on: SK-MEL-5 melanoma; settings: 10 µM unless noted
[17] = tested on: UACC-62 melanoma; settings: 10 µM unless noted
[18] = tested on: LOX IMVI melanoma; settings: 10 µM unless noted
[19] = tested on: SK-MEL-28 melanoma; settings: 10 µM unless noted
[20] = tested on: HCT-15 colon; settings: 10 µM unless noted

Compound | growth [1] | growth [2] | growth [3] | growth [4] | growth [5] | growth [6] | growth [7] | growth [8] | growth [9] | growth [10] | growth [11] | growth [12] | growth [13] | growth [14] | growth [15] | growth [16] | growth [17] | growth [18] | growth [19] | growth [20]
COc1cc(OC)c(S(N)(=O)=O)cc1C(=O)/C=C/c1ccccc1 | 1.92% (active) | 9.69% (active) | 68.1% | 10.3% | -29.7% (active) | 38.3% | 58.3% | 1.13% (active) | 88.6% | 45.9% | 25.3% | 77.4% | 47.5% | 28.5% | 32.9% | 23.2% | 42.8% | 3.55% (active) | 58% | –
COC[C@@]1(C)CC[C@]2(C)CC[C@]3(C)C(=CC[C@@H]4[C@@]5(C)CCCNC(C)(C)[C@@H]5CC[C@]43C)C2C1 (stereo partly drawn) | 73.6% | 6.79% (active) | 56.7% | 77.7% | 72.2% | 77.1% | 3.52% (active) | 62.7% | 60% | 50.1% | 23.3% | 104% | 67.5% | 35.3% | 46.4% | 87.7% | 64.5% | 12.6% | 66.6% | –
Cc1nn(-c2ccc(Cl)cc2)c(C)c1N=Nc1ccc2oc(=O)ccc2c1 | 74.5% | 73.5% | 89.5% | 77.5% | 79.4% | 85.1% | 90% | 62.1% | 94.6% | 104% | 94.5% | – | 97.3% | 82.8% | – | 84.3% | 80.5% | 69.6% | – | 81.4%
CCc1ccc(NC(=O)N[C@@H](Cc2cccc(C)c2)C(=O)N[C@@H]2C(=O)N3CCC[C@H]3C(=O)N3CCCC[C@H]3C(=O)N[C@@H](CO)C(=O)N3C[C@H](C)C[C@H]3C(=O)O[C@H]2C)c(F)c1 | 25.3% | 27% | 37.3% | 33.9% | -9.15% (active) | 30.1% | 12.8% | 37.5% | 15% | 23.7% | 33.5% | 20.4% | 28.3% | 31.7% | 17.8% | -29.3% (active) | 25.9% | 32.8% | 38.1% | –
COc1cc(/C=C/C(=O)c2ccc(NC(=O)CSc3nnc(-c4ccc5nc(-c6ccccc6)[nH]c5c4)o3)cc2)cc(OC)c1OC | 91% | 58.3% | 109% | 93.6% | -6.89% (active) | 97.7% | 105% | 82.5% | 87.6% | – | 104% | 81.1% | 84.4% | 80.6% | 99% | 92.2% | 83% | 56% | 93.4% | 87.6%
COc1cc(-c2nc(SCc3ccc(C)cc3)[nH]c(=O)c2C#N)ccc1OCc1ccccc1 | 106% | 87.9% | 94.5% | 104% | 108% | 97.6% | 106% | 101% | 96.9% | 105% | 109% | 96.6% | 97.2% | 102% | 107% | 87.8% | 97.8% | 114% | 101% | –
O=C(Nc1cccc(Cl)c1)Nc1nc2ccc(-c3cccc4ccccc34)cc2s1 | 42.7% | 17.9% | 42.8% | 75.2% | 84.4% | 66.7% | 63.4% | 87% | 50.6% | 68.7% | 49.4% | – | 56.4% | 35.4% | – | 54.4% | 42.3% | – | 73.3% | 34.1%
COc1ccc([C@H]2c3[nH]c4ccccc4c3C[C@@H]3C(=O)N(C4CCN(Cc5ccccc5)CC4)CC(=O)N23)c(OC)c1 | 86.3% | 28.8% | 97.1% | 77.7% | 41.9% | 63% | 94.6% | 81.7% | 94.5% | – | 43.1% | 83.1% | 83.1% | 75.8% | 48.1% | 73.7% | – | 58.7% | 85.1% | 48.3%
O=C1CC2(CCOCC2)Oc2ncccc21 | 97.7% | 4.49% (active) | -31.6% (active) | 8.5% (active) | 92.8% | 65.2% | 109% | 27.7% | 79.2% | – | 49.8% | 115% | 51.4% | 22.3% | 88.7% | 100% | 61.1% | -78.7% (active) | -22.3% (active) | -62.6% (active)
NCCN1CCN(c2nc(-c3ccccc3)nc3nc(-c4ccccc4)oc23)CC1 | -79% (active) | 6.56% (active) | -68.8% (active) | -74.5% (active) | 49.6% | -64.7% (active) | -83.6% (active) | -87.6% (active) | 93.4% | – | -52.8% (active) | -77.1% (active) | -19.7% (active) | -51.4% (active) | 15% | 78.7% | 101% | -90.6% (active) | -85.4% (active) | -66.8% (active)
COCCC[C@H]1O[C@@](O)([C@H](C)[C@@H]2CC(OC)C(O)/C=C(C)/C=C(C)/C=C(\C)C(OC3O[C@@H](C)[C@H](O)C(O)[C@@H]3O)C(C)/C=C(C)/C=C(OC)/C=C(\C)C(=O)O2)C(OC)C(O)[C@]1(C)O[C@H]1C[C@@H](O)[C@H](O[C@H]2C[C@](C)(O)[C@H](O)C(C)O2)C(C)O1 (stereo partly drawn) | 48.5% | 21.2% | 51.1% | 84.1% | 47.6% | 73% | 24.8% | 79.2% | 3.39% (active) | – | 67% | 35.3% | 38.8% | 47% | 27.8% | 7.32% (active) | 58.4% | 76.4% | 84.2% | 57.5%
O=C(NCCCNc1cc(-c2cn(-c3ccccc3)nc2-c2cccc(O)c2)ccn1)Nc1cc(C(F)(F)F)cc(C(F)(F)F)c1 | 95.8% | 50.7% | 67% | 66.8% | 8.69% (active) | 60.6% | 45.3% | 74.9% | 82.3% | – | 31.7% | 64.2% | 68.5% | 51.5% | 39.9% | 55.7% | 73% | 81.2% | 83.7% | 33.4%
Fc1ccc(-c2cc3nc(C(Cl)Cl)nc(-c4cccs4)n3n2)cc1 | -21.8% (active) | 44.5% | 62.5% | -15.2% (active) | -44.1% (active) | 13.3% | -7.41% (active) | -2.29% (active) | 46.2% | – | 4.52% (active) | 69.8% | 9.61% (active) | -3.12% (active) | 1.42% (active) | 92% | 45.8% | 94.8% | 23.6% | 15.9%
O=C(c1cccc(F)c1)n1ccc2cc(NC(=S)Nc3cccnc3)ccc21 | 102% | 96% | 92.7% | 106% | 108% | 95.7% | 97.3% | 99.8% | 97.4% | – | 103% | 90.6% | 86.5% | 95.1% | 96.5% | 99.6% | 86.8% | 99% | 106% | 89.6%
CN1C(=O)N(C)C2C1NN=c1s/c(=C\c3ccccn3)c(=O)n12 (stereo not drawn) | 108% | 93.9% | 92.7% | 98% | 102% | 99.9% | 99.8% | 96.3% | 96.4% | – | 102% | 93% | 96.8% | 101% | 94.8% | 102% | – | 100% | 107% | 79.4%
COc1ccc(/C=N/Nc2nc(N/N=C/c3ccc(OC)cc3O)nc(N3CCOCC3)n2)c(O)c1 | 57.8% | 28% | 67.6% | 70.3% | -16.2% (active) | 53.8% | 31.3% | 47.3% | 55.8% | – | 56.4% | 74.4% | 69.4% | 45.6% | 35.8% | 40.6% | 69.3% | 45.4% | 37.4% | 3.39% (active)
